Laboratory results reported in PubChem BioAssay (Tox21).
Records with an inconclusive call do not appear. Entries that show only a call come without a potency. The source made the active and inactive calls. Unless noted, calls follow the shape of the dose curve; as a rule, active = well fitted curve in the direction sought with a large enough effect in the repeat runs; inconclusive = weak or mixed curves; inactive = no such curve, though single readings can be large; an effect the other way counts as inactive or inconclusive.

Experiments:
[1] = target: Aryl hydrocarbon receptor (Homo sapiens) (UniProt P35869); assay: qHTS assay to identify small molecule that activate the aryl hydrocarbon receptor (AhR) signaling pathway (AID 743085); also: nearly all actives have a fitted effect of over 15% in size; also: potency is read from the fitted curve at half-maximal effect;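 as to activation: HG2L7.5c1 human HepG2 liver cells with stably integrated DRE-driven firefly reporter; series mostly up to about 70 µM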
Aryl hydrocarbon receptor (Homo sapiens), sequence (P35869 whole entry, looked up): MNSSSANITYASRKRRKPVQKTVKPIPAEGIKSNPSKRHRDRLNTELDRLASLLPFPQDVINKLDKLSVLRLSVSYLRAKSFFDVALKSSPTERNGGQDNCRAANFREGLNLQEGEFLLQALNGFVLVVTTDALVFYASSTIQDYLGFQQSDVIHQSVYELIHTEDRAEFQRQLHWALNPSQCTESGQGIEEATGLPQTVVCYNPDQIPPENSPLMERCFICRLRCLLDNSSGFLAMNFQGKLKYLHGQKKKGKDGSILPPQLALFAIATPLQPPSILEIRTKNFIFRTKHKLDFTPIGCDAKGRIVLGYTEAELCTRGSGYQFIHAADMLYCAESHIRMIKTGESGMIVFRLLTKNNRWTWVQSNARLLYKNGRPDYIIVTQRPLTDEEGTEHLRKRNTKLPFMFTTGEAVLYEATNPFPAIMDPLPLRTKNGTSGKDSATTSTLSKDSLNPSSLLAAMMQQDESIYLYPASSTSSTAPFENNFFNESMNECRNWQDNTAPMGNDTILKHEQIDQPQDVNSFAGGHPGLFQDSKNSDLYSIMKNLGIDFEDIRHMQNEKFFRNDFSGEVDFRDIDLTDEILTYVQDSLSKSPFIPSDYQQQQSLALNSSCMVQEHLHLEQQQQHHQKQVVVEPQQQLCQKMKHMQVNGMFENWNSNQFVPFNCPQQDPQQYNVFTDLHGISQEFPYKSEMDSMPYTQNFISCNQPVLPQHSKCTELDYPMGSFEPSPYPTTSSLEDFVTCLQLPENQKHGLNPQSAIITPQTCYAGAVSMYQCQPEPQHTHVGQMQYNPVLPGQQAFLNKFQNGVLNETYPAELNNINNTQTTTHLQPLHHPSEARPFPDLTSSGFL
In short: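 Compounds were tested in HepG2 hepatocellular carcinoma cells harbouring a stably integrated luciferase gene under control of 20 DREs. Increased reporter signal after 24 h treatment at 37C was taken as AhR activation.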

[2] = qHTS assay to identify small molecule that activate the aryl hydrocarbon receptor (AhR) signaling pathway - cell viability counter screen (AID 743086); also: nearly all actives have a fitted effect of over 45% in size; also: potency is read from the fitted curve at half-maximal effect
In short: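 HepG2-AhR-luc (HG2L7.5c1) cells, 4000/well, treated 24 h at 37 C with compound; viability measured as CellTiter-Fluor fluorescence after 30 min in the same wells as the luciferase read.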

[3] = target: Peroxisome proliferator-activated receptor gamma (Homo sapiens) (UniProt P37231); assay: qHTS assay to identify small molecule agonists of the peroxisome proliferator-activated receptor gamma (PPARg) signaling pathway (AID 743094; active = well fitted activation curve with a large enough effect in the signal ratio in the repeat runs, not every such curve was filed as active; the % refers to the signal ratio)
Peroxisome proliferator-activated receptor gamma (Homo sapiens), sequence (P37231 whole entry, looked up): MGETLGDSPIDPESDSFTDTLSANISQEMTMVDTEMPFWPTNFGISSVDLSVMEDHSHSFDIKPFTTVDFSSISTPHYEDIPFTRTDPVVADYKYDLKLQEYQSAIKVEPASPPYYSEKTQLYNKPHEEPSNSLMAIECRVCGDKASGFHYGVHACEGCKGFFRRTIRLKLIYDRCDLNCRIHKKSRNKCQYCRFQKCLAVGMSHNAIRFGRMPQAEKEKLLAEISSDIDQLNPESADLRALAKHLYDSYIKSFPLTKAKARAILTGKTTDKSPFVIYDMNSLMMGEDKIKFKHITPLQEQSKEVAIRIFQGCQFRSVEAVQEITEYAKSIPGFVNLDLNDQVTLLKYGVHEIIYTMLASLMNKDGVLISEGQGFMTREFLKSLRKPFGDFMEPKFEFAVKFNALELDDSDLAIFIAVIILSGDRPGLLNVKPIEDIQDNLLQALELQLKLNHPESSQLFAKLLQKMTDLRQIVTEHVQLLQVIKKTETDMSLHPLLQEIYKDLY
In short: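 Fluorescence-based beta-lactamase readout in HEK293H PPARg UAS-bla cells after 17 h compound exposure (37C) and 1 h B/G FRET substrate incubation at room temperature.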

[4] = qHTS assay to identify small molecule antagonists of the peroxisome proliferator-activated receptor gamma (PPARg) signaling pathway - cell viability counter screen (AID 743194); also: nearly all actives have a fitted effect of over 55% in size
In short: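 Cytotoxicity counter screen in PPARg-bla HEK293H cells, same wells as reporter assay. Compounds plus 50 nM rosiglitazone (final) for 17 h at 37 C, then viability read by CellTiter-Glo luminescence.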

[5] = qHTS assay for small molecule agonists of the antioxidant response element (ARE) signaling pathway - cell viability counter screen (AID 743203; calls by dose curve; also: nearly all actives have a fitted effect of over 55% in size)
In short: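 Parallel cytotoxicity read-out for the ARE-bla screen: HepG2 reporter cells, 16 hrs with compounds, then CellTiter-Glo luminescence.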

[6] = qHTS assay for small molecule activators of the heat shock response signaling pathway - cell viability counter screen (AID 743209); also: nearly all actives have a fitted effect of over 50% in size
In short: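 To flag cytotoxic compounds, HSE-bla HeLa cells plated at 1500 cells/well were dosed for 5 h at 37 C, followed by the reporter FRET read and then CellTiter-Glo, with luminescence recorded 30 min after reagent addition.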

[7] = qHTS assay for small molecule activators of the heat shock response signaling pathway (AID 743210; active = well fitted activation curve with a large enough effect in the signal ratio in the repeat runs, with a control signal flat, not every such curve was filed as active; the % refers to the signal ratio;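 also: HeLa cells with beta-lactamase reporter driven by heat shock elements; series mostly up to about 63 µM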)
In short: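 Following overnight attachment, HSE-bla HeLa cells received test compounds for 5 h at 37 C; beta-lactamase activity was then detected via FRET substrate fluorescence.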

[8] = qHTS assay to identify small molecule agonists of the peroxisome proliferator-activated receptor delta (PPARd) signaling pathway - cell viability counter screen (AID 743211); also: nearly all actives have a fitted effect of over 55% in size
In short: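 Counter screen for cytotoxicity run in parallel with the PPARd reporter screen. Beta-lactamase reporter HEK293H cells exposed to compounds 17 h; ATP-based CellTiter-Glo luminescence quantified viability.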

[9] = target: Peroxisome proliferator-activated receptor delta (Homo sapiens) (UniProt Q03181); assay: qHTS assay to identify small molecule agonists of the peroxisome proliferator-activated receptor delta (PPARd) signaling pathway (AID 743212; calls by dose curve)
Peroxisome proliferator-activated receptor delta (Homo sapiens), sequence (Q03181 whole entry, looked up): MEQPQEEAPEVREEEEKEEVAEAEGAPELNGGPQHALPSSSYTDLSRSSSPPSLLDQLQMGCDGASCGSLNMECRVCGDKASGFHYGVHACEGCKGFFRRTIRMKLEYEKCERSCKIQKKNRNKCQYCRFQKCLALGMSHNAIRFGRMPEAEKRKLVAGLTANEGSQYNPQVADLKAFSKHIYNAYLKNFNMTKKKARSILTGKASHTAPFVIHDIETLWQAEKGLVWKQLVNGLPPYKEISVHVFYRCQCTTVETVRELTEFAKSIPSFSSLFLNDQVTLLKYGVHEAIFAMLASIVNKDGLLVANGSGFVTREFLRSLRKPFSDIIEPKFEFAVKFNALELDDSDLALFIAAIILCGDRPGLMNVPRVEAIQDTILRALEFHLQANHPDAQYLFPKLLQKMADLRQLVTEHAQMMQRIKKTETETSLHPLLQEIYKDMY
In short: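 Tox21 library screened in GeneBLAzer PPARd UAS-bla HEK293H cells. After compound treatment at 37 C, a FRET-based beta-lactamase substrate was applied for 2 h and fluorescence recorded.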

[10] = qHTS assay to identify small molecule antagonists of the peroxisome proliferator-activated receptor delta (PPARd) signaling pathway - cell viability counter screen (AID 743213); also: nearly all actives have a fitted effect of over 50% in size
In short: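 Same-well viability: cells pre-incubated 5 h, dosed with compound plus 300 nM L165041, kept 17 h at 37 C, FRET substrate 2 h RT, then CellTiter-Glo 30 min RT and luminescence.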

[11] = target: Peroxisome proliferator-activated receptor delta (Homo sapiens) (UniProt Q03181); assay: qHTS assay to identify small molecule antagonists of the peroxisome proliferator-activated receptor delta (PPARd) signaling pathway (AID 743215; active = well fitted inhibition curve with a large enough effect in the signal ratio in the repeat runs, not every such curve was filed as active; the % refers to the signal ratio;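 also: cells stimulated with agonist L165041 at 300 nM final during compound exposure; series mostly up to about 62 µM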)
In short: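 Screen format: qHTS, antagonist mode. HEK293H PPARd-bla cells received compound and 300 nM L165041 (final), 17 h, 37 C. Beta-lactamase detected via FRET substrate fluorescence, 2 h, room temperature.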

[12] = qHTS assay to identify small molecule antagonists of the farnesoid-X-receptor (FXR) signaling pathway - cell viability counter screen (AID 743221; active = well fitted cell-killing curve with a large enough effect in the repeat runs, not every such curve was filed as active; also: nearly all actives have a fitted effect of over 50% in size)
In short: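 Multiplexed counter screen: viability of FXR-bla HEK 293T cells under agonist stimulation by chenodeoxycholic acid (50 uM, final) and test compound for 16 h at 37 C, measured by CellTiter-Glo luminescence in the reporter wells.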

[13] = target: Vitamin D3 receptor (Homo sapiens) (UniProt P11473); assay: qHTS assay to identify small molecule agonists of the vitamin D receptor (VDR) signaling pathway (AID 743222; calls by dose curve)
Vitamin D3 receptor (Homo sapiens), sequence (P11473 whole entry, looked up): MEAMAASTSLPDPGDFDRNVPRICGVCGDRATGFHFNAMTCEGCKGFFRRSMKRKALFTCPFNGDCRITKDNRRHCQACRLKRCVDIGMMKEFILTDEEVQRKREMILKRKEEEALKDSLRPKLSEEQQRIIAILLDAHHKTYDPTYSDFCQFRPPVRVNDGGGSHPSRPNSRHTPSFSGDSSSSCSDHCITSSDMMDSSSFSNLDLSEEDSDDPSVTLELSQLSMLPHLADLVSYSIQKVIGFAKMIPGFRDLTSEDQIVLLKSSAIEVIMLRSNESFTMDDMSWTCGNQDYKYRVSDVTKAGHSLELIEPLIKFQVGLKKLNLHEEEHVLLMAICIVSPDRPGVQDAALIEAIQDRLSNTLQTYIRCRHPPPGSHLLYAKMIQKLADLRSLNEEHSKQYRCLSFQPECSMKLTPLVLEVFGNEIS
In short: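 Using LiveBLAzer B/G FRET detection, agonism was scored in VDR-bla cells exposed overnight (16 h, 37C) to DMSO-dissolved compounds; substrate incubation was 2 h at room temperature.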

[14] = target: Vitamin D3 receptor (Homo sapiens) (UniProt P11473); assay: qHTS assay to identify small molecule antagonists of the vitamin D receptor (VDR) signaling pathway (AID 743223; active = well fitted inhibition curve with a large enough effect in the signal ratio in the repeat runs, not every such curve was filed as active; the % refers to the signal ratio)
In short: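 Cells carrying a VDR-driven beta-lactamase reporter (VDR-bla) were co-treated with compound and 3 nM final 1alpha,25-dihydroxyvitamin D3 for 16 h at 37C; reporter activity was measured as FRET substrate fluorescence after 2 h at room temperature.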

[15] = qHTS assay to identify small molecule agonists of the vitamin D receptor (VDR) signaling pathway - cell viability counter screen (AID 743224); also: series mostly up to about 63 µM; nearly all actives have a fitted effect of over 50% in size
In short: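 Counter screen for cytotoxicity: VDR-bla cells at 2,000 cells/well, 16 h compound exposure, then CellTiter-Glo luminescence after the beta-lactamase measurement.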

[16] = target: Bile acid receptor (Homo sapiens) (UniProt Q96RI1); assay: qHTS assay to identify small molecule antagonists of the farnesoid-X-receptor (FXR) signaling pathway (AID 743217; active = well fitted inhibition curve with a large enough effect in the signal ratio in the repeat runs, not every such curve was filed as active; the % refers to the signal ratio; also: potency is read from the fitted curve at half-maximal effect)
Bile acid receptor (Homo sapiens), sequence (Q96RI1 whole entry, looked up): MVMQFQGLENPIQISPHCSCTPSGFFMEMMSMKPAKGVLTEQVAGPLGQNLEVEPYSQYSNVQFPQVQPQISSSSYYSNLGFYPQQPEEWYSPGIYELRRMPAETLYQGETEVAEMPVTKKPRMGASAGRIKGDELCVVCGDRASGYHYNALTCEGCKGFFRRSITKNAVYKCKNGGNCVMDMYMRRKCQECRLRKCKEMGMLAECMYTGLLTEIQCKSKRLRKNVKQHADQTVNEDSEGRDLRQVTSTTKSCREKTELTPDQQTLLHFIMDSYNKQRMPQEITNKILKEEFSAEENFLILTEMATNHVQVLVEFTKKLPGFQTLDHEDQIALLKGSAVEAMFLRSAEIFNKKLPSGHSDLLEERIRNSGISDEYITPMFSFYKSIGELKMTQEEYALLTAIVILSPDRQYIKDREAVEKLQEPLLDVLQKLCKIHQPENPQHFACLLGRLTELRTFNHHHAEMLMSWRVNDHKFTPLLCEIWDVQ
In short: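 Quantitative HTS, beta-lactamase reporter format: FXR-UAS-bla HEK 293T cells co-treated 16 h at 37 °C with compounds and 50 uM final chenodeoxycholic acid, then read by B/G FRET fluorescence.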

[17] = target: Bile acid receptor (Homo sapiens) (UniProt Q96RI1); assay: qHTS assay to identify small molecule agonists of the farnesoid-X-receptor (FXR) signaling pathway (AID 743220; active = well fitted activation curve with a large enough effect in the signal ratio in the repeat runs, not every such curve was filed as active; the % refers to the signal ratio)
In short: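 FXR-UAS-bla HEK 293T cells carrying a UAS-driven beta-lactamase reporter were plated for 5 h at 37C/5% CO2, then exposed to DMSO-dissolved Tox21 10K compounds for 16 h at 37C. A LiveBLAzer B/G FRET substrate was loaded for 2 h at room temperature before fluorescence reading.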

[18] = qHTS assay for small molecule agonists of the antioxidant response element (ARE) signaling pathway (AID 743202; active = well fitted activation curve with a large enough effect in the signal ratio in the repeat runs, not every such curve was filed as active; the % refers to the signal ratio)
In short: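 HepG2 ARE-bla cells; 16 h treatment at 37 C; FRET-based beta-lactamase fluorescence read after 2 h substrate incubation at room temperature.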

[19] = qHTS assay to identify small molecule agonists of the farnesoid-X-receptor (FXR) signaling pathway - cell viability counter screen (AID 743218); also: nearly all actives have a fitted effect of over 45% in size
In short: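 Same-well cytotoxicity check on FXR-UAS-bla HEK 293T cells: 5 h attachment, 16 h compound at 37 C, CellTiter-Glo luminescence read at room temperature after 30 min.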

| SMILES | Potency [1] | Potency [2] | Potency [3] | Potency [4] | Potency [5] | Potency [6] | Potency [7] | Potency [8] | Potency [9] | Potency [10] | Potency [11] | Potency [12] | Potency [13] | outcome [14] | Potency [15] | Potency [16] | Potency [17] | Potency [18] | Potency [19] |
| --- | --- | --- | --- | --- | --- | --- | --- | --- | --- | --- | --- | --- | --- | --- | --- | --- | --- | --- | --- |
| Nc1ccc(N)c2c1C(=O)c1ccccc1C2=O | 6.11 µM (active) | 21.7 µM (active) | inactive | inactive | inactive | inactive | inactive | inactive | inactive | inactive | inactive | inactive | inactive | inactive | inactive |  |  |  |  |
| COc1ccc(C)cc1[N+](=O)[O-] | inactive | inactive | inactive | inactive | inactive | inactive | inactive | inactive |  | inactive |  | inactive | inactive |  | inactive | inactive | inactive |  |  |
| CN1CCN(C(c2ccccc2)c2ccccc2)CC1 | inactive | inactive | inactive | inactive | inactive | inactive |  | inactive | inactive | inactive | inactive | inactive | inactive | inactive | inactive |  |  | inactive | inactive |
| C=CC1CC2C=CC1C2 (configuration not stated) | inactive | inactive | inactive | inactive | inactive | inactive |  | inactive | inactive |  |  | inactive |  |  | inactive |  |  | inactive |  |
| COC(=O)c1ccc(I)cc1S(=O)(=O)NC(=O)Nc1nc(C)nc(OC)n1 | inactive | inactive | inactive |  | inactive | inactive | inactive | inactive |  |  |  | inactive |  |  | inactive |  |  | inactive | inactive |
| C=C(C)C(=O)OCCOCC | inactive | inactive | inactive | inactive | inactive | inactive |  | inactive | inactive | inactive | inactive | inactive |  |  | inactive |  |  | inactive | inactive |
| C/C=C/C=C/CO | inactive | inactive | inactive |  | inactive | inactive | inactive | inactive | inactive | inactive | inactive | inactive |  | inactive | inactive | inactive | inactive |  | inactive |
| Nc1ncn([C@H]2C[C@H](O)[C@@H](CO)O2)c(=O)n1 | inactive | inactive | inactive | inactive | inactive | inactive |  | inactive |  |  |  | inactive | inactive | inactive | inactive | 10.6 µM (active) | inactive | inactive | inactive |
